Test results as given in the supplement of paper PMC10105736.
A number with no mark means an inactive call.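 How the source made its calls: active = MAPPIT score above the 99th percentile of random reference set scores in the same batch; inactive = at or below it.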

Columns and labels:
Experiment in all cases: MAPPIT interaction score (arbitrary units); higher = stronger binary interaction signal, active = hit call of the paper
[1] = molecular target: sqd; conditions: MAPPIT configuration: N-C; pair source set: Lit-BM-16
[2] = molecular target: ras; conditions: MAPPIT configuration: N-N; pair source set: Finley_Y2H
[3] = molecular target: sip2; conditions: MAPPIT configuration: N-N; pair source set: Curagen_low_conf
[4] = molecular target: saturn; conditions: MAPPIT configuration: N-C; pair source set: screen_4
[5] = molecular target: salr; conditions: MAPPIT configuration: N-N; pair source set: Finley_Y2H
[6] = molecular target: rux; conditions: MAPPIT configuration: N-N; pair source set: Finley_Y2H
[7] = molecular target: sac; conditions: MAPPIT configuration: N-N; pair source set: RRS
[8] = molecular target: ox; conditions: MAPPIT configuration: N-N; pair source set: Curagen_low_conf
[9] = molecular target: pip; conditions: MAPPIT configuration: N-N; pair source set: Lit-BS-16
[10] = molecular target: rst; conditions: pair source set: Lit-BM-16
[11] = molecular target: spir; conditions: pair source set: RRS
[12] = molecular target: poly; conditions: MAPPIT configuration: N-C; pair source set: screen_3
[13] = molecular target: sw; conditions: pair source set: Lit-BM-16
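Further: HEK293T cells with Epo stimulation, STAT-responsive firefly luciferase reporter, fold induction versus unstimulated cells divided by the larger fold induction of two negative controls lacking either bait or prey.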

B1: Hrb27C (protein)
chain: MEEDERGKLFVGGLSWETTQENLSRYFCRFGDIIDCVVMKNNESGRSRGFGFVTFADPTNVNHVLQNGPHTLDGRTIDPKPCNPRTLQKPKKGGGYKVFLGGLPSNVTETDLRTFFNRYGKVTEVVIMYDQEKKKSRGFGFLSFEEESSVEHVTNERYINLNGKQVEIKKAEPRDGSGGQNSNNSTVGGAYGKLGNECSHWGPHHAPINMMQGQNGQMGGPPLNMPIGAPNMMPGYQGWGTSPQQQQYGYGNSGPGSYQGWGAPPGPQGPPPQWSNYAGPQQTQGYGGYDMYNSTSTGAPSGPSGGGSWNSWNMPPNSAGPTGAPGAGAGTATDMYSRAQAWATGGPSTTGPVGGMPRTGPGNSASKSGSEYDYGGYGSGYDYDYSNYVKQEGASNYGAGPRSAYGNDSSTQPPYATSQAV
MAPPIT interaction score [1]: 2.4

B2: peg (protein)
chain: MKLSAVLLAIALLALSLVQCLGLPDPSTKCVMECDTQEYRSICAADDKGSTKTYRNLCVMKTENCLQNANFQKISDKECP
MAPPIT interaction score [2]: -1.69

B3: Mabi (protein)
chain: MEHHQIYRHKKFDMGRKIEKCDLQLKEELISRSGTPCTSRSPFDAANQSVSLGFSDQDADFPPLPKRRRLGSSSSSVSYQSASPIITEAIQDIFKYHVNMVRKFPKKERSPKDQERRNKNTIACRMSRRKKKFDDLQIEQQYKECSDEHLKIAEQSLRARVYLNHLKQLVKQEDHPLVSSRRVPEENTKSNFSIDYLIGGIKQEHA
MAPPIT interaction score [3]: 0.378

B4: ORMDL (protein)
chain: MTSIAGGHGEANPNSSWLSARGFWLAYLLGLLSVHLLFLSVPFVSIPWAWTATNLLHNAAHLYFLHVIKGAPWLSTENDPSRRWTHWEQIDDGVQMTTTRKFLTAVPIVLFLLTCLYTRNNTEHFIPNFISLVVVTLPKLPQFHGVRLFNINKY
MAPPIT interaction score [4]: 0.115

B5: Pof (protein)
chain: MDSKRAALESGDGPDAKRLDTTDDQDKEASGGDGSQVMLAKHVAPYTGHGCTPPMESYLFEPTPAGSQLLPWKTSVDLDNDAELEKPTSDKKPDTAKLSRRELAKMRREHTLRALALERELTNKPGQTPASEVLLVRFPDPEITAPMLAGLSKDIRDVVLPISVAPRYCLVHLKAGADVEATICDINRVRFGTGHLRAELKPFSDEEQAEFIDPCSLYVGNIPFNMTTSAIKAYFANAMRVDIGVLKREKRARYAFVRYASPDQTMEAFKELVDSPLNSRTLTVRYRRLRKRAGMPMVQCATSFQALQSPNGDDDNTDCKVISPPPLESIIISDSDNCSDSSGNGKEDGKRKKKINEQEREIEKLKRQMAEYGAIIKSLQFRQNSLEDTFIPDLTPKVEPSVNPTGCLLGSNAVHLMRDIKKECDYLGIPDPVPATKPTTQAQDDSQKKAKRSCFGRLFTGPFRRGTSAMKTADEYEKDDRLEELYAQLERDPDP
MAPPIT interaction score [5]: 0.283

B6: hfp (protein)
chain: MGSNDRASRSPRSDDQREISDMPATKRTRSDSGKSTDSKIPYLSQPLYDLKQTGDVKFGPGTRSALLGLLGGALPKLSSEQHDLVSKAKKYAMEQSIKMVLMKQTLAHQQQQLATQRTQVQRQQALALMCRVYVGSISFELKEDTIRVAFTPFGPIKSINMSWDPITQKHKGFAFVEYEIPEGAQLALEQMNGALMGGRNIKVGRPSNMPQAQQVIDEVQEEAKSFNRIYVASIHPDLSEEDIKSVFEAFGPILYCKLAQGTSLHTHKGYGFIEYANKQAMDEAIASMNLFDLGGQLLRVGRSITPPNALACPTTNSTMPTAAAVAAAAATAKIQALDAVASNAVLGLSQNTPVMAAGAVVTKVGAMPVVSAATSAAALHPALAQAAPALLPPGIFQAPTPVAPSLLGVPAGLQPLQAVVPTLPPPALLATPTLPMTVGGVGVGLVPTVATLAGAEASKGAAAAAALSAAANNAAVTAANLSENIKKAHEKQQEELQKKLMDEGDVQTLQQQENMSIKGQSARQLVMQRLMRPVDSRVIILRNMVGPEDVDETLQEEIQEECSKFGTVSRVIIFNEKQTENEDDDEAEIIVKIFVEFSAGAEAMRGKEALDGRFFGGRRVVAELYDQGIFDQGDLSG
MAPPIT interaction score [6]: 0.808

B7: insv (protein)
chain: MENQYQRIVSATAREDSQARRSKPLFLNAWSQTSSVDFEVLRSISAPDPQVEVENRALRDKVRYLEAKLQQHKDLLSQIHATSARMQQASSLLAESRPPTPPAVQSHHILTPPSSEICAPAQNPQILDYKIISAPDDADAIEIRLAAESLNSLSTSADSDRLEICLGDENHQQSNHHNSQQQYRISNGIKRDGSSESADTPLQFIKRRKLQEIQLQEEIPRQNIKLPAKPQVKARNGSFTDLNKGQQQNMDNVMVSIGPNNTCVPASVFENINWSVCSLATRKLLVTIFDRETLATHSMTGKPSPAFKDQDKPLKRMLDPGKIQDIIFAVTHKCNASEKEVRNAITTKCADENKMMKIQNVKRRSSGIKHEKENII
MAPPIT interaction score [7]: -0.275

B8: eEF1beta (protein)
chain: MAFGDVTTPQGLKELNAFLADNSYISGYTPSKADLSVFDALGKAPSADNVNVARWYRHIASFEAAERAAWSGTPLPQLAGGKPTVAAAAKPAADDDDDVDLFGSDDEEDEEAERIKQERVAAYAAKKSKKPALIAKSSVLLDVKPWDDETDMKEMENNVRTIEMDGLLWGASKLVPVGYGINKLQIMCVIEDDKVSIDLLQEKIEEFEDFVQSVDIAAFNKI
MAPPIT interaction score [8]: 0.286

B9: Snp (protein)
chain: MALIKLARQLGLIDTIYVDGARPDPNNDPEESFNEDEVTEANSVPAKSKKSRKSKRLAMQPYSYVIAVDFEATCWEKQAPPEWREAEIIEFPAVLVNLKTGKIEAEFHQYILPFESPRLSAYCTELTGIQQKTVDSGMPLRTAIVMFNEWLRNEMRARNLTLPKMNKSNILGNCAFVTWTDWDFGICLAKECSRKGIRKPAYFNQWIDVRAIYRSWYKYRPCNFTDALSHVGLAFEGKAHSGIDDAKNLGALMCKMVRDGALFSITKDLTPYQQLNPRFVL
MAPPIT interaction score [9]: -0.236

B10: rst (protein)
chain: MLHTMQLLLLATIVGMVRSSPYTSYQNQRFAMEPQDQTAVVGARVTLPCRVINKQGTLQWTKDDFGLGTSRDLSGFERYAMVGSDEEGDYSLDIYPVMLDDDARYQCQVSPGPEGQPAIRSTFAGLTVLVPPEAPKITQGDVIYATEDRKVEIECVSVGGKPAAEITWIDGLGNVLTDNIEYTVIPLPDQRRFTAKSVLRLTPKKEHHNTNFSCQAQNTADRTYRSAKIRVEVKYAPKVKVNVMGSLPGGAGGSVGGAGGGSVHMSTGSRIVEHSQVRLECRADANPSDVRYRWFINDEPIIGGQKTEMVIRNVTRKFHDAIVKCEVQNSVGKSEDSETLDISYAPSFRQRPQSMEADVGSVVSLTCEVDSNPQPEIVWIQHPSDRVVGTSTNLTFSVSNETAGRYYCKANVPGYAEISADAYVYLKGSPAIGSQRTQYGLVGDTARIECFASSVPRARHVSWTFNGQEISSESGHDYSILVDAVPGGVKSTLIIRDSQAYHYGKYNCTVVNDYGNDVAEIQLQAKKSVSLLMTIVGGISVVAFLLVLTILVVVYIKCKKRTKLPPADVISEHQITKNGGVSCKLEPGDRTSNYSDLKVDISGGYVPYGDYSTHYSPPPQYLTTCSTKSNGSSTIMQNNHQNQLQLQQQQQQSHHQHHTQTTTLPMTFLTNSSGGSLTGSIIGSREIRQDNGLPSLQSTTASVVSSSPNGSCSNQSTTAATTTTTHVVVPSSMALSVDPRYSAIYGNPYLRSSNSSLLPPPTAV
MAPPIT interaction score ([10]; MAPPIT configuration: N-C): 1.64 | MAPPIT interaction score ([10]; MAPPIT configuration: N-N): 0.661

B11: Acp1 (protein)
chain: MKFAVAVIFTLALAMGVQSSVIPLLSQVAGHGLSYTAVSGPAVVASPWAVPAAHWPAAVNVASWPPAAIHAAAPAVLAAPAPAVVAAHAPSVVVAPVAHSGVYTAQTRGAIHTAPLAGHIQSVASINAAPAPGTL
MAPPIT interaction score ([11]; MAPPIT configuration: N-C): 0.0271 | MAPPIT interaction score ([11]; MAPPIT configuration: N-N): 0.686

B12: GstE14 (protein)
chain: MSQPKPILYYDERSPPVRSCLMLIKLLDIDVELRFVNLFKGEQFQKDFLALNPQHSVPTLVHGDLVLTDSHAILIHLAEKFDEGGSLWPQEHAERMKVLNLLLFECSFLFRRDSDFMSATVRQGFANVDVAHHERKLTEAYIIMERYLENSDFMAGPQLTLADLSIVTTLSTVNLMFPLSQFPRLRRWFTAMQQLDAYEANCSGLEKLRQTMESVGSFQFPSSSAVVTEKVE
MAPPIT interaction score [12]: -0.119

B13: DCTN1-p150 (protein)
chain: MSEKNLKVGARVELTGKDLLGTVAYVGMTSFAVGKWVGVVLDEPKGKNSGSIKGQQYFQCDENCGMFVRPTQLRLLEAAPGSRRSIEDVSGATPTAAQPTKARLSSSRTSLSSSRQSLLGSRTQLTTSLSERTASSSSIGPRKSLAPQNSKDKESPSTSLAEGAPAASGGNGAASHASSKRASFVETGFLEILKPQFTPSQPLRSPSFTMPSNSGAEDKVALLEAQKTSAELQAQLADLTEKLETLKQRRNEDKERLREFDKMKIQFEQLQEFRTKIMGAQASLQKELLRAKQEAKDAIEAKEQHAQEMADLADNVEMITLDKEMAEEKADTLQLELESSKERIEELEVDLELLRSEMQNKAESAIGNISGGGDSPGLSTYEFKQLEQQNIRLKETLVRLRDLSAHDKHDIQKLSKELEMKRSEVTELERTKEKLSAKIDELEAIVADLQEQVDAALGAEEMVEQLAEKKMELEDKVKLLEEEIAQLEALEEVHEQLVESNHELELDLREELDLANGAKKEVLRERDAAIETIYDRDQTIVKFRELVQKLNDQLTELRDRNSSNEKESLQDPSLKMVTETIDYKQMFAESKAYTRAIDVQLRQIELSQANEHVQMLTAFMPESFMSRGGDHDSILVILLISRIVFKCDIVVSQTRERFPPVDAITREAVTQGHAVQQYAFKCRLLHYVHSLQCALHQILYGLNSCQPDTLLRAGSSLPEMVAQEKIVDGIIELLKSNQLDENSTTDNIEKCVAFFNAMNSVLLAGEQLLNEIQMIRDCVASLGAACESILSDTAIAKVIIQEAGATSDSVLLIQFLNENMESVRQQVKLIKRRLPSDQHVIKSGLSQHKVEAMRGLAQNISRIMSAMHQATKQSLAAIVSTIESDNAAEHTLPQEKYWALLTASCERIYEQDDRGPTQNFKTLLAQANSDLQLIAQHLLDKEYDIISAANNASNQQKSGAHSTPITQRAQLIKKQLEQKNVLAATLENREADVKQLKVAAKMKQNELSEMQIRKDLAEKKLSVLQNEYEHAVDKWKQKYEETSLQLQLKEKEFEETMDHLQSDIDALESEKSDLRDKLKLNSTTGKVQPGSESHSPHNISLSGNTSTAPGISNVSYSAPAGTAPVVAEEVELLKNAFNQERNQRLRLQAQDMRAKLSQFEPLHVPQPQDQRITALESELTRMKHAWVLSLLQVRSQDSVNSGTRIDAVALQRRNQPVPLKGEISSKASQLASDILTEYLQRKPHRATHGQFASFPTVDVKRVLQI
MAPPIT interaction score ([13]; MAPPIT configuration: N-C): 0.412 | MAPPIT interaction score ([13]; MAPPIT configuration: N-N): -0.153
